The supplement of paper PMC11417369
Whole data set: some 25,000 sequences, median “ln(normalized median fluorescence intensity)” near 7.1, cut for the highest 2% near 10. What follows is part of a selection rich in the highest values, with near analogues and random picks from the rest.

Tested on: PfSIP2 AP2 domain 1 (GST-tagged)
Assay: gcPBM binding intensity (ln(normalized median fluorescence intensity)); higher = stronger DNA binding
Summary of the method: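 After 1 h on an Agilent 4 × 180k array of primer-extended double-stranded 36-bp intergenic genomic probes and negative controls, bound GST-tagged P. falciparum DNA-binding domains were detected with Alexa488 anti-GST antibody and scanned at 488 nm. The domains had been expressed in E. coli, and binding took place in 1× PBS with 1% milk, 0.2 mg/ml BSA, 0.5% salmon testes DNA and 0.03% Triton X-100. Binding intensity is the highest Masliner-normalised natural-log median intensity across replicate spots of either probe orientation.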

Row | Sequence | gcPBM binding intensity (ln)
1 | GTGATGGTACAATATACACACTTAAAAAAAAAAAAT [CACACA_site5360] | 7.17
2 | CATGAATATTTTAATGTGCACATTTATCATTATATG | 8.69
3 | TTACACATGTATTTGGTGCATGTTGTTAACAAAATA | 9.57
4 | AAAAAAAAAAATTAAAGTACAAAAATATTAAAAATA [XGTACX_site6517] | 6.8
5 | ATATAAATTGGCAATAGTACATAAAGGCATAGAAAG [XGTACX_site2674] | 7.31
6 | TATCAATGGAAAATATATATTTGTATATATGTAATA [XGTACX_negctrl_site257] | 7.04
7 | TTATTTTTAATATCGGTGCAACAAAAAGGAAAAGAT [GTGCAC_site9482] | 9.64
8 | CTCATAGTTGGGTGCACACAAAAAATTAAAAAAATA [CACACA_site3032] | 12.3
9 | GTTACTGCATACATAACACACATATTCAAAACCCAT [CACACA_site5856] | 7.13
10 | TCAATATATATAAGAAGTACATGTGAATGAAAAAAA [XGTACX_site1674] | 7.14
11 | GCTATTTATTTATATTGTACTTTTTTTTTTTTTTTT [XGTACX_site3624] | 7.67
12 | ATATATTATATATATTTTAAGTAATTTGCAAAAAAT [GTGCAC_negctrl_site361] | 7.01
13 | ATTTATATAAAGAATGTACACACAGAAATGCACCCA [CACACA_site8715] | 11.8
14 | ATTTTATTTTATTAAGTGCAAAAAAAAAAAAAGAAA | 8.24
15 | AAAAAAAAAAAAAACACACACATGCACCTCATATTA [CACACA_site556] | 11.4
16 | TTTAAATACAGACATACACACATACACGCACATATA [CACACA_site6400] | 7.17
17 | TACTATCTATACAATACACACAAAAAAAAAAAAATA [CACACA_site3981] | 6.95
18 | AAAATATAAAATAATGCACACATAAACAAAAAATCA [CACACA_site8382] | 7.33
19 | TTCTATATTATATATGCATGTGTTATTCTTATTTTC [TGCATGCA_site92] | 7.15
20 | CATTTTTCTATATGTGCATGTAAGATAAGAATAATT [TGCATGCA_site107] | 8.22
21 | ATTATATATAATATAGTGCATGTAAAAAATAAAACA | 10
22 | ATCATTCCACTTTTCACACATATCTCTATTTCTATC [CACACA_site4723] | 7.37
23 | ATTCTAAATATCAGTGCACACATTTCTACGCAAAGT [CACACA_site474] | 9.9
24 | TTTAATCATATGTTATATAATAAGCCCCCCCCCCAA [CACACA_negctrl_site486] | 10.2
25 | TTAAAAGTAAGCAAAGTGCATATAACAAAAGTAAAG | 8.19

Row | Sequence | gcPBM binding intensity (ln)
26 | AAAAATAAAATGATGGTGCACATAAAGTATGGTTAC | 11.3
27 | AATATATTGCACCATTGGACCTGAATAATTCTTCCA [CACACA_negctrl_site1071] | 10.6
28 | TCTTTTCTCGGAAGGGTGCAAGGAATTAATGAAATA [GTGCAC_site9706] | 11.1
29 | CTTTGGTTATAACACACATGCACACGTAAATAAATA [TGCATGCA_site976] | 7.63
30 | TAAGAGTAGTTATATACACACATGTATATTATAGTT [CACACA_site6815] | 6.84
31 | AATGATATATTTAAATGTACACATGAAATATAATAT [XGTACX_site2678] | 7.06
32 | ATATATATATATTTATGTACATATATTTTTTTTTTT [XGTACX_site8558] | 8.71
33 | TATTATTATTTTATGGTGCAAAAAAAAAAAAAAAAA | 10.6
34 | ATGGGGAATAATGAATGTACACAAATAAAAAGTTGG [XGTACX_site4015] | 7.13
35 | CATCATCTTTTAAAGGTGCATAATAATATTGTTAAT | 11.1
36 | GTTCTAAATATTATTGCATGTTGCACGTTTCTCTGT [TGCATGCA_site159] | 7.65
37 | TATTATATTTTTATTTGTACGTAAAATTAAGTTATG [XGTACX_site2405] | 7.14
38 | TTTTCATATTATAGTGCACACAAAAATATATATATG [CACACA_site8929] | 10.8
39 | ATTTATTTTAAATAAGTGCAAAATGGTTATAAATAA | 8.23
40 | TGTAATATATGTATTGCACACCTATAACCATTATTT [CACACA_site8422] | 7.17
41 | ATAATGAAAACAAGCACACATACATAAAATAAAATA [CACACA_site3257] | 7.04
42 | AATAGGTGCCTTTTTTCACACACATGTCAACTAAAT [CACACA_site8846] | 9.34
43 | TTTTATTTAGGAGGTGCATGTAATACGGAACATAAT [TGCATGCA_site827] | 11.2
44 | ATATTTATATATAGTAGTACTTTCAATAATTTAAAT [XGTACX_site7276] | 7.05
45 | GATGTATAAAATAATACATGCATGTCCTACATATAT [TGCATGCA_site155] | 6.89
46 | AATTAATTAAATTAATGTACACATATATTTGTATTC [XGTACX_site2341] | 7.14
47 | AAAAGTATATATTCAGTGCATAGTCTTTAAATATAA [GTGCAC_site9522] | 8.15
48 | ACACTTAAATATTGTTGTACAAAATGATAAAATGTA [XGTACX_site4588] | 7.13
49 | AGACCTTTAATTTGTGTGCACATAATTAGTGTACAT [GTGCAC_site9434] | 8.49
50 | TTTCTATATTGGCATACATGCAAGAACGAAAAGATT [TGCATGCA_site117] | 7.09

Row | Sequence | gcPBM binding intensity (ln)
51 | CATTTTTTGCTTTCAACACACATACAATATAAATAA [CACACA_site7858] | 7.27
52 | TATACCAATGAATGAGTGCAAAGAAGATAAGGAAAA | 8.58
53 | ATATGTATAAATATAAATATATATATATATATATAT [CACACA_negctrl_site705] | 9.63
54 | TAAATTGAGTATATTACACACATATAAATATATTAT [CACACA_site4027] | 6.88
55 | ACATTGCACCCGTGCACACATAGAAAAATAATTCTT [CACACA_site409] | 12.2
56 | TGTCGGCTTAGATTAGTGCACTGAAAAATGAAGTAT [GTGCAC_site9919] | 10.5
57 | CTTTCGGTTGGAGAGGTGCGCTTCTCCTTTATAATA | 11
58 | TCACATTTTGGACACGTGCACATATATTTGATACAT | 8.43
59 | TTAGCAGGACGTTTGGTGCACGTACTGTTTTTCTTT [GTGCAC_site9856] | 10.3
60 | TCTATATAATACCAATGTACATAGTTTTAAGCATAA [XGTACX_site1889] | 6.93
61 | ATATTATAAAATAAAAGTACACAATTATATATATAT [XGTACX_site8812] | 8.6
62 | GAAATAAAAAGAAATGCATGTAATTTTTTTTTTTTT [TGCATGCA_site928] | 6.71
63 | ATGTAGATAAAACGTGTGCACATGTTTTTTGTTATT | 8.7
64 | TTATATGGCTCCATTTGTACGCATCCATGTTTTTAT [XGTACX_site6590] | 6.99
65 | TTATCAATAAAATGCACACACTGTAATATTATTAAA [CACACA_site6055] | 7.18
66 | TTTTTTTTTGGGTGTACACATGAATATATATTTTTT [CACACA_site5254] | 7.83
67 | AAAAAAAATTATGAAGTGCATTAGTGAATTTGATTG | 9.16
68 | TATTAATTTATTTGTTGTACGTAAATATGCTTGTTT [XGTACX_site6591] | 7.26
69 | AAATTATGCATCGAGGTGCGTCTTAAAATATAGTGG | 10.3
70 | ATATATTTTTGTAGTGTGCACGTTTATATGGTGAAA | 10.3
71 | AACTTTTTACAAACAGGTACGCATATATATATATAT [XGTACX_site5081] | 8.9
72 | TTATTTATGAGGGTGACACACAAAAGAGTGTTAAGA [CACACA_site277] | 6.75
73 | TATATACATATATGCACACAAAAAAATATATATTTT [CACACA_site1729] | 7.3
74 | ACCTTTAATATATACACACACATAAAAAAAATATAT [CACACA_site1843] | 7.83
75 | TCCTTTTTGAAATGTTGTACTTTTTTTATCTTTCAT [XGTACX_site953] | 7.12

Row | Sequence | gcPBM binding intensity (ln)
76 | AAGAATATATAGGACACACATACAATAATAAATATA [CACACA_site4119] | 7.25
77 | CCAACATGCCCACGCACACACAAAAAAAGCATGCAT [CACACA_site4217] | 7.23
78 | ATATAGTATTAATTTGCATGTCATGTATTAGGTCGA [TGCATGCA_site540] | 6.73
79 | CCATTTTAAATATGCACACAGATGCACTAACACATT [CACACA_site5099] | 10.5
80 | AAAAAAAGAATGTGAACACACACATTGAATATAATT [CACACA_site8341] | 6.79
81 | TAATAAAAAAAGTGCACACACATAATATTTATATAT [CACACA_site7548] | 10.7
82 | TATGAAGTACACAATACACACTAATTATATATAAAT [CACACA_site5444] | 6.91
83 | GTATATAAATAAATAGTGCATTATTAAAAATAATGT | 9.36
84 | GCACCCTGTATGAATGCACACATTCATAGAATTGCT [CACACA_site5475] | 8.46
85 | TTTTTTTTTGTTATGTTGCACTTTGCCATATTATTA [GTGCAC_site9844] | 7.93
86 | TTTTAACATATAAGTACACACATATAATCAATCATA [CACACA_site2325] | 7.25
87 | TATATATATGTGTTTACACACAATAATGAATTAAAA [CACACA_site4659] | 7.28
88 | TGAATTATAAATTATAGTACTTTATAATATGAACAT [XGTACX_site2317] | 6.81
89 | AATAAATACTAAATGGTGCAAAATTTTTTAACACTG | 10.7
90 | ACATATTATATATGTGTGCACATATATATATATTTA [GTGCAC_site9591] | 8.7
91 | AGAATATATATAATAGTGCAATGTACAATGAACAAA [GTGCAC_site9577] | 8.01
92 | CAATATTTGTTATGGGTGCAAACCGCATATATATAA [GTGCAC_site9543] | 11
93 | GGTATATTAAAATAGGTGCATAAAACTAAGAGAAAA [GTGCAC_site9781] | 11
94 | AAGGAAAAGTAAAGAAGTACTGTACCGCCAAAAAAA [XGTACX_site2607] | 6.98
95 | AAAATATAATATAATGCACACATAAAAAAAAAAAAA [CACACA_site7989] | 7.19
96 | TATATATATATGTATGCATGTTGTTTTTTATTTAAT [TGCATGCA_site343] | 9.27
97 | TAAAAAAAAACATGTGCACACGTTTTATCTACATAA [CACACA_site2336] | 8.79
